Measurements as given in PubChem BioAssay AID1893 (NMMLSC, 2009).
The campaign covered roughly 5,900 compounds. About 120 (2%) were called active. Only a sample is shown. Values without a mark were called inactive. Cut-off read from the data, not from the text of the source: active = percent response mostly above about 71% (no sharp cut-off); inactive = mostly below about 38%.

Test system: MEKK2 (MAP3K2) mutant PB1 domain binding MEK5, human
Experiment: mutant MEKK2 PB1-MEK5 binding signal retest – biochemical, single concentration, multiplex bead flow cytometry, confirmation (AID 1893);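 note: higher means compound restores mutant binding toward wildtype level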
Settings: Alexa488-MEK5 binding to MEKK2 mutant, at 10 µM, active compounds read high

Row | Structure (SMILES) | percent response
1 | CCOC(=O)Cc1csc(NC(=O)CSc2nc(C)cc(=O)[nH]2)n1 | -5%
2 | COc1ccccc1N=C(C)C1=C(O)COC1=O | 7%
3 | Cc1cn(COC/C=C/c2ccccc2)c(=O)[nH]c1=O | 2%
4 | Cc1ccccc1CCN(CC(=O)NC1CCCCC1)C(=O)c1csnn1 | -24%
5 | COc1cccc(CNCCc2c[nH]c3ccccc23)c1OCc1ccccc1F | 9%
6 | O=c1c(/C=N/O)coc2ccc(Cl)cc12 | -2%
7 | Cc1nn(-c2ccccc2)c(C)c1NC(=O)CCl | -2%
8 | Cc1noc(C)c1S(=O)(=O)N(C)Cc1ccccc1 | 5%
9 | CCN1CCN(c2ccc(S(=O)(=O)N3CCCCC3)cc2NC(=O)Cc2c(Cl)cccc2Cl)CC1 | 20%
10 | CCN(CC)CCOCCOc1ccc(Cl)c2ccccc12 | 22%
11 | COc1cc(Br)c(-c2sc(Nc3ccccc3)n[n+]2-c2ccccc2)cc1OC | 14%
12 | Cn1c2ccccc2c(=O)c2c(=O)n(Cc3ccco3)c(COc3ccccc3)nc21 | -6%
13 | COC(=O)c1cc(NC(=O)c2cc(C(C)(C)C)nn2Cc2cccc(C)c2)ccc1N1CCOCC1 | -5%
14 | Cc1ccccc1-c1ccc(Nc2ccc(C(=O)N3CCOCC3)cc2)nn1 | 4%
15 | COC(=O)c1c(NC(=O)COC(=O)[C@@H](NS(=O)(=O)c2ccccc2)C(C)C)sc2c1CCC2 | -1%
16 | O=C(O)C1CCN(c2ccc([N+](=O)[O-])cc2[N+](=O)[O-])CC1 | 6%
17 | Cc1ccc(S(=O)(=O)/N=S(\C)C(C)C)cc1 (centres undefined) | -3%
18 | CCC(C)OC(=O)C(C)Oc1ccc(-c2ccccc2)cc1 (centres undefined) | 10%
19 | CNC(=O)/C(=C\C=C\c1ccccc1)NC(=O)c1ccc([N+](=O)[O-])cc1 | 7%
20 | COC(=O)c1nc2n(n1)C(c1ccc([N+](=O)[O-])cc1)C(C(=O)Nc1ccc(Cl)cc1)=C(C)N2 (centres undefined) | 2%
21 | COc1cc(CC(=O)N/N=C/c2ccccc2)c([N+](=O)[O-])cc1OC | 4%
22 | Cc1ccc(N2C(=O)CC(N3CCSCC3)C2=O)c(C)c1 (centres undefined) | 2%
23 | COc1ccccc1NC(=S)N1CCN(c2ccc(F)cc2)CC1 | -8%
24 | CCCCNC(=O)N1CCCC(N(C)CCc2ccc(OC)c(OC)c2)C1 (centres undefined) | -2%

Row | Structure (SMILES) | percent response
25 | CN(C)CCCNC(=O)c1cc(C(=O)Cc2ccc(Cl)cc2)c[nH]1 | 3%
26 | O=C(O)CCCC(=O)Nc1ccc(Oc2cccc(C(F)(F)F)c2)nc1 | 4%
27 | O=C(/C=C/Nc1ccccc1)c1cnc(-c2ccccc2)s1 | 7%
28 | c1ccc2c(c1)C(=NC1CCCCC1)NC2=NC1CCCCC1 | 18%
29 | CCN(CC)CCOc1ccc2c(c1)C(=NNC(=O)c1ccccn1)c1cc(OCCN(CC)CC)ccc1-2 | 75% (active)
30 | CN1C(=O)/C(=C\c2ccc(-c3ccccc3)o2)SC1=S | -31%
31 | Cc1c(S(=O)(=O)NCc2ccccc2)c(=O)n(C)c(=O)n1C | 2%
32 | COc1ccc(C2CC(=O)Nc3cc(C)c(C)cc32)c(OC)c1OC (centres undefined) | 4%
33 | CCN(CC)CCCNC(=O)c1ccc2c(=O)n(Cc3ccc4c(c3)OCO4)c(=S)[nH]c2c1 | 7%
34 | Cc1ccccc1C(=O)NNC(=O)CN1C(=O)c2ccccc2C1=O | -10%
35 | CCc1ccc(-c2nn(-c3ccccc3)cc2CSC(=N)N)cc1 | 68%
36 | CCOC(=O)c1c(Cc2ccc(Cl)cc2)c[nH]c1C | 0%
37 | O=C(Nc1ccn(Cc2ccccc2)n1)c1cccc(F)c1 | -3%
38 | CCCCCCCCCCOC(=O)Cn1c(COc2ccc(C)cc2)[n+](C)c2ccccc21 | 74% (active)
39 | Cc1cccc(CSc2nnc(C)c(=O)n2N)c1 | -2%
40 | C=C(C)C1CC=C(C)/C(=N\NC(=O)CNc2ccccc2OC)C1 (centres undefined) | 10%
41 | Cc1ccc(C)c(CN2CCC(CNC(=O)Nc3ccc(C)c(F)c3)CC2)c1 | 20%
42 | Cc1no[n+]([O-])c1COc1ccccc1/C=C1\NC(=S)NC1=O | -5%
43 | Cc1cccc(/C=N/NC(=O)CNc2cccc3ccccc23)n1 | 5%
44 | Cc1ccc2c(C)c(C(=O)N3CCN(c4ccncc4)CC3)oc2c1C | 31%
45 | Cc1cccc(OCC(O)CN2CCN(CCN3C(=O)c4cccc5cccc(c45)C3=O)CC2)c1C (centres undefined) | 3%
46 | c1ccc(CN2CCC(N=C3NN=C(c4ccc5c(c4)OCCO5)CS3)CC2)cc1 | 52%
47 | CN(C)CCCNC(=S)N1CCN(c2nc(-c3ccccc3)cs2)CC1 | 14%
48 | CCOC(=O)c1cc2c(nc1NC(=S)Nc1ccccc1)CC(C)(CC)OC2 (centres undefined) | -4%

Row | Structure (SMILES) | percent response
49 | Cc1ccc(N(CCC(=O)O)S(=O)(=O)c2cccc(C(F)(F)F)c2)cc1 | 1%
50 | C#CCOCCOCCOCCNc1nc(N2CCN(C(=O)C([C@@H](C)CC)n3cc(C(N)COC(=O)C(F)(F)F)nn3)CC2)nc(N2CCN(C(=O)[C@H](CCCCN)n3cc(C(N)CC(C)C)nn3)CC2)n1 (some centres undefined) | 52%
51 | CN(C)CCCN(C(=O)c1ccc(S(=O)(=O)N2CCCc3ccccc32)cc1)c1nc2ccc(F)cc2s1 | 53%
52 | c1ccc(Nc2nc(N3CCOCC3)c3ccccc3n2)cc1 | 21%
53 | Cn1c(=NC(=O)CSCC(=O)N2CCCCC2)sc2ccccc21 | 8%
54 | Cc1[nH]c2ccc(S(N)(=O)=O)cc2c1C | -1%
55 | COc1ccc(C(=O)C[n+]2ccc(C)cc2)cc1 | 6%
56 | CCOc1ccc(C(c2c(C)[nH][nH]c2=O)c2c(C)[nH][nH]c2=O)cc1OCC | -3%
57 | COc1cccc(OCC(=O)NNC(=O)c2cnccn2)c1 | -1%
58 | CCOc1ccc(S(=O)(=O)NCCCn2ccnc2)cc1NC(C)=O | -6%
59 | CCCCOC(=O)c1ccc(N2C(=O)CC(N3CCN(C/C=C/c4ccccc4)CC3)C2=O)cc1 (centres undefined) | 12%
60 | Cc1cccc(-c2ncc(CN3CCC(CO)(CCCc4ccccc4)CC3)cn2)c1 | 9%
61 | O=C(CC1SCCNC1=O)Nc1ccc(Cl)c(Cl)c1 (centres undefined) | 4%
62 | O=C(O)/C(=C/c1cccnc1)NC(=O)c1ccccc1 | 1%
63 | COc1ccc(S(=O)(=O)N2CN(CCc3ccc(OC)c(OC)c3)c3nc4ccccc4nc32)cc1 | -4%
64 | CC(=O)N1CCN(S(=O)(=O)c2ccc(C)c([N+](=O)[O-])c2)C1C(C)C (centres undefined) | -1%
65 | O=C(OCc1cc(Cl)ccc1OC(F)F)c1cccnc1 | -8%
66 | N=C1/C(=C/c2cccn2-c2cccc([N+](=O)[O-])c2)C(=O)N=C2SC=CN12 | -6%
67 | O=C(Cc1cccc2ccccc12)Nc1ccc2oc(-c3ccccc3)nc2c1 | 10%
68 | FC(F)(F)c1cccc(N/N=C/c2ccccc2)c1 | 28%
69 | O=C(CN1CCN(C(=O)c2ccco2)CC1)Nc1ccc(Cl)c(C(F)(F)F)c1 | 7%
70 | CCOC(=O)/C(C#N)=C/c1ccc(OCC(=O)Nc2ccccc2)c(OC)c1 | 1%
71 | COc1ccc(CCNC(=O)CSc2nnc3ccc(-c4ccncc4)nn23)cc1 | 6%
72 | CN(C)c1ccc(/C=C2\NC(=S)N(Cc3ccccc3)C2=O)cc1 | -10%

Row | Structure (SMILES) | percent response
73 | N/C(=N\OS(=O)(=O)c1cccc([N+](=O)[O-])c1)c1ccncc1 | 3%
74 | Cc1ccc2c(c1)C1CN(C)CCC1N2S(=O)(=O)c1ccc(Oc2ccc([N+](=O)[O-])cc2)cc1 (centres undefined) | 61%
75 | CCCCCCCCCCOC(=O)Cn1c(COc2cccc(OC)c2)[n+](C)c2ccccc21 | 115% (active)
76 | CCOC(=O)c1c(NC(=O)c2ccc(S(=O)(=O)N(C)CC3CCCO3)cc2)sc2c1CC(C)(C)NC2(C)C (centres undefined) | 7%
77 | Cc1ccc(C(=O)N/C(=C/c2ccco2)C(=O)NCCc2c[nH]c3ccccc23)cc1C | -4%
78 | CCN(CC)C(=O)CC(c1ccc2c(c1)OCO2)c1c(OC)cc(OC)c2c(-c3ccccc3)cc(=O)oc12 (centres undefined) | -4%
79 | COc1cc2c(cc1OC)CN(C(=O)c1ccc(S(=O)(=O)N3CCCCCC3)cc1)CC2 | -1%
80 | CCNC(=O)CSc1nc(-c2ccccc2)cs1 | -1%
81 | Cn1c(SCc2nc3ccccc3s2)nnc1-c1ccc2c(c1)OCO2 | 0%
82 | CCCn1c(=N)n(CC(=O)c2ccc(Cl)c(Cl)c2)c2ccccc21 | 33%
83 | O=C(c1ccco1)N1CCN(c2cccc(Cl)c2)CC1 | 0%
84 | COc1cccc(Nc2ncccc2C(=O)O)c1 | -5%
85 | O=C(NCCCN1CCN(c2ccc(F)cc2)CC1)Nc1ccc([N+](=O)[O-])cc1 | 26%
86 | CCOc1ccc(S(=O)(=O)N(CC(=O)O)c2ccccc2)cc1 | 1%
87 | C[C@H]1CCC(=O)N([C@H](CSc2ccccc2)Cc2ccccc2)CC1 | 8%
88 | COCC(C)NC(=O)COc1nncc2ccccc12 (centres undefined) | -7%
89 | O=C(OCC1O[C@@H](OC(=O)c2cc(O)c(O)c(O)c2)[C@@H](OC(=O)c2cc(O)c(O)c(O)c2)[C@@H](OC(=O)c2cc(O)c(O)c(O)c2)[C@@H]1OC(=O)c1cc(O)c(O)c(O)c1)c1cc(O)c(O)c(O)c1 (some centres undefined) | -34%
90 | COc1ccc(CCn2c(NN=C3CCCC3)nc3c2c(=O)[nH]c(=O)n3C)cc1 | 3%
91 | FC(F)(F)c1nc(-c2ccccc2)ncc1-c1nnnn1-c1ccccc1 | -6%
92 | CCOc1nnc(C)c2c(C)n(-c3cccc(Cl)c3)nc12 | -10%
93 | COc1cccc(/C=N\NC(=O)C2=NNC(=O)C2C)c1O (centres undefined) | 1%
94 | COC(=O)CCc1sc(Nc2ccc(Br)cc2)nc1-c1ccc(OC)cc1 | 9%
